The campaign covered roughly 5,500 compounds. About 2,000 (36%) were called active. Not shown: some 18% with an inconclusive outcome. Cut-off read from the data, not from the text of the source: active = normalized growth mostly below about 0.91 (no sharp cut-off); inconclusive = no clear call, values can overlap the other calls; inactive = mostly above about 0.92. This is one part of the list.
Assay: chemical genetic growth profiling, strain panel (AID 1159580);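 note: tested at 20 µM; growth read once vehicle control cultures reached saturation at 30 °C; 1 = growth at the plate median or of vehicle wells; lower values mean less growth of the strain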
Details: growth OD

Measured: normalized growth

COc1cc(O)c2c(=O)cc(-c3ccc(O)cc3)oc2c1
inactive: S. cerevisiae deletion strains, locus YBR021W, strain FUR4, hits give low values 1.02 | S. cerevisiae deletion strains, locus YBR229C, strain ROT2, hits give low values 1 | S. cerevisiae deletion strains, locus YCL029C, strain bik1, hits give low values 1 | S. cerevisiae deletion strains, locus YDL035C, strain GPR1, hits give low values 1 | S. cerevisiae deletion strains, locus YDL074C, strain BRE1, hits give low values 1.01 | S. cerevisiae deletion strains, locus YDL101C, strain DUN1, hits give low values 1.02 | S. cerevisiae deletion strains, locus YDL185W, strain tfp1, hits give low values 1.02 | S. cerevisiae deletion strains, locus YDL192W, strain arf1, hits give low values 1.05 | S. cerevisiae deletion strains, locus YDR101C, strain arx1, hits give low values 1.03 | S. cerevisiae deletion strains, locus YDR162C, strain NBP2, hits give low values 1.06 | S. cerevisiae deletion strains, locus YDR318W, strain mcm21, hits give low values 1.02 | S. cerevisiae deletion strains, locus YDR388W, hits give low values 0.994 | S. cerevisiae deletion strains, locus YDR502C, strain sam2, hits give low values 1 | S. cerevisiae deletion strains, locus YEL061C, strain CIN8, hits give low values 1 | S. cerevisiae deletion strains, locus YER110C, hits give low values 1.02 | S. cerevisiae deletion strains, locus YER155C, strain BEM2, hits give low values 1.04 | S. cerevisiae deletion strains, locus YER167W, strain BCK2, hits give low values 1.02 | S. cerevisiae deletion strains, locus YGL078C, strain dbp3, hits give low values 1.03 | S. cerevisiae deletion strains, locus YGL086W, strain mad1, hits give low values 1 | S. cerevisiae deletion strains, locus YGL248W, strain PDE1, hits give low values 1.02 | S. cerevisiae deletion strains, locus YGR135W, strain pre9, hits give low values 1.04 | S. cerevisiae deletion strains, locus YGR252W, strain gcn5, hits give low values 0.949 | S. cerevisiae deletion strains, locus YHR030C, strain SLT2, hits give low values 1.01 | S. cerevisiae deletion strains, locus YHR079C, strain IRE1 (second series), hits give low values 1.01 | S. cerevisiae deletion strains, locus YHR094C, strain hxt1, hits give low values 0.996 | S. cerevisiae deletion strains, locus YHR129C, strain ARP1, hits give low values 1.01 | S. cerevisiae deletion strains, locus YHR200W, strain rpn10, hits give low values 1.07 | S. cerevisiae deletion strains, locus YIL066C, strain RNR3, hits give low values 1.02 | S. cerevisiae deletion strains, locus YIL073C, strain SPO22, hits give low values 1.02 | S. cerevisiae deletion strains, locus YIL125W, strain kgd1, hits give low values 1.02 | S. cerevisiae deletion strains, locus YJL095W, strain BCK1, hits give low values 1.05 | S. cerevisiae deletion strains, locus YJL134W, strain LCB3, hits give low values 0.997 | S. cerevisiae deletion strains, locus YJL168C, strain set2, hits give low values 1 | S. cerevisiae deletion strains, locus YJL187C, strain SWE1 (second series), hits give low values 1.02 | S. cerevisiae deletion strains, locus YJR043C, strain POL32, hits give low values 1 | S. cerevisiae deletion strains, locus YJR075W, strain HOC1, hits give low values 1 | S. cerevisiae deletion strains, locus YKL009W, strain mrt4, hits give low values 0.981 | S. cerevisiae deletion strains, locus YKL068W, hits give low values 1 | S. cerevisiae deletion strains, locus YKL085W, strain MDH1 (second series), hits give low values 0.994 | S. cerevisiae deletion strains, locus YKL085W, strain MDH1, hits give low values 0.994 | S. cerevisiae deletion strains, locus YKR001C, strain vps1, hits give low values 1.01 | S. cerevisiae deletion strains, locus YLR039C, strain RIC1, hits give low values 1.07 | S. cerevisiae deletion strains, locus YLR058C, strain SHM2, hits give low values 1.01 | S. cerevisiae deletion strains, locus YLR102C, strain apc9, hits give low values 1.04 | S. cerevisiae deletion strains, locus YLR262C, strain YPT6, hits give low values 1.07 | S. cerevisiae deletion strains, locus YLR268W, strain sec22, hits give low values 1.01 | S. cerevisiae deletion strains, locus YLR330W, strain CHS5, hits give low values 0.997 | S. cerevisiae deletion strains, locus YLR342W, strain FKS1 (second series), hits give low values 1.01 | S. cerevisiae deletion strains, locus YLR371W, strain rom2, hits give low values 1.03 | S. cerevisiae deletion strains, locus YLR418C, strain cdc73, hits give low values 0.998 | S. cerevisiae deletion strains, locus YML016C, strain PPZ1, hits give low values 0.994 | S. cerevisiae deletion strains, locus YML032C, strain rad52, hits give low values 0.996 | S. cerevisiae deletion strains, locus YML124C, strain tub3, hits give low values 1.02 | S. cerevisiae deletion strains, locus YMR078C, strain ctf18, hits give low values 1.02 | S. cerevisiae deletion strains, locus YMR223W, strain ubp8, hits give low values 1.04 | S. cerevisiae deletion strains, locus YMR307W, strain GAS1, hits give low values 0.907 | S. cerevisiae deletion strains, locus YNL067W, strain RPL9B, hits give low values 1.03 | S. cerevisiae deletion strains, locus YNL233W, strain BNI4, hits give low values 1.02 | S. cerevisiae deletion strains, locus YNL250W, strain rad50, hits give low values 1.02 | S. cerevisiae deletion strains, locus YNL271C, strain bni1, hits give low values 1.04 | S. cerevisiae deletion strains, locus YNL298W, strain CLA4, hits give low values 0.963 | S. cerevisiae deletion strains, locus YNL307C, strain MCK1, hits give low values 0.994 | S. cerevisiae deletion strains, locus YNR052C, strain pop2, hits give low values 1.01 | S. cerevisiae deletion strains, locus YOL006C, strain TOP1, hits give low values 1.04 | S. cerevisiae deletion strains, locus YOL012C, strain htz1 0.814 | S. cerevisiae deletion strains, locus YOL147C, strain pex11, hits give low values 1.02 | S. cerevisiae deletion strains, locus YOR061W, strain CKA2, hits give low values 1 | S. cerevisiae deletion strains, locus YOR069W, strain VPS5, hits give low values 0.999 | S. cerevisiae deletion strains, locus YOR136W, strain idh2, hits give low values 0.993 | S. cerevisiae deletion strains, locus YOR144C, strain elg1, hits give low values 1.04 | S. cerevisiae deletion strains, locus YOR184W, strain ser1, hits give low values 1.07 | S. cerevisiae deletion strains, locus YOR316C, strain cot1, hits give low values 1.02 | S. cerevisiae deletion strains, locus YPL055C, strain LGE1, hits give low values 1.02 | S. cerevisiae deletion strains, locus YPR119W, strain clb2, hits give low values 1.01 | S. cerevisiae deletion strains, locus YPR141C, strain kar3, hits give low values 1.08 | S. cerevisiae deletion strains, locus YPR163C, strain tif3, hits give low values 0.996 | S. cerevisiae deletion strains, locus YPR167C, strain met16, hits give low values 1.02 | S. cerevisiae deletion strains, strain wtn01, hits give low values 1.02 | S. cerevisiae strains, strain wild type, hits give low values 1.01
active: S. cerevisiae deletion strains, locus YIR030C, strain dcg1, hits give low values 1.08 [resistant]

Reference: PubChem BioAssay AID1159580 (chemical genetic matrix, 2015)
